Screening data: PubChem BioAssay, several laboratories
CYP2C19 activ – activators of human cytochrome P450 2C19; recombinant CYP2C19, luciferin-H EGE luminescence; hits give high values; 0 = fully inhibited enzyme, 1 = untreated enzyme; activation factor at 5 µM; 96,000 tested, under 10 active;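 active = activation factor of at least 2 at 5 µM in the primary screen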
CYP2C19 inhib – inhibitors of human CYP2C19 | P33261 | CYP2C19 Supersomes, luciferin-H EGE luminescence, 30 min | inhibition, % at 5 µM | 21% of 96,000 active;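 active = CYP2C19 inhibition above a set limit at 5 µM in the primary screen, cut at about 50% in these data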
CYP2C9 activ – activators of human CYP2C9 | 1.4% of 96,000 active | AID 1024 | recombinant CYP2C9, luciferin-H conversion, luminescence; hits give high values; factor 1 = untreated enzyme, 0 = blocked | activation factor at 5 µM | P11712;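 active = activation factor of 2 or more for CYP2C9 at a 5 µM dose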
Target sequence (P11712 whole entry, looked up): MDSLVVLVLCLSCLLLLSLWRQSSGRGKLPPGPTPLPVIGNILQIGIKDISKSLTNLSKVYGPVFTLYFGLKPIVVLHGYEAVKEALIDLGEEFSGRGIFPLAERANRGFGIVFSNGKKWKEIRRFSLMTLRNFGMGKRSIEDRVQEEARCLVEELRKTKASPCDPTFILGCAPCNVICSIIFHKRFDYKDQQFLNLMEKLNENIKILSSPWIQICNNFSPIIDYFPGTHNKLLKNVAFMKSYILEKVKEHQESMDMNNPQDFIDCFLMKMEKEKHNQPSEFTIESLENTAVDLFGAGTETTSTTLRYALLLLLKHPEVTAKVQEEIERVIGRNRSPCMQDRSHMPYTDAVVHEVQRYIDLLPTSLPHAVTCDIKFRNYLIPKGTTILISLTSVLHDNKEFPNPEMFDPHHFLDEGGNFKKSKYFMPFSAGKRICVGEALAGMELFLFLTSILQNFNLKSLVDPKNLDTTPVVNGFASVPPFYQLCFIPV
PostGolgi ctrl – inhibits growth of the yeast control strain; 5% of 98,000 active; inhibition, % at 10 µM; AID 738; efflux-deficient yeast background strain, growth absorbance A615, 16 h
CYP2C9 inh – inhibitors of human CYP2C9 | P11712 | CYP2C9 Supersomes, luciferin-H conversion, luminescence | inhibition, % at 5 µM | 20% of 96,000 active;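 active = blocking of liver enzyme CYP2C9 beyond about 50% at 5 µM, limit read from the data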
PostGolgi yeast – growth inhibition of a yeast mutant, post-Golgi transport screen; post-Golgi transport phenotypic cell assay; inhibition, % at 10 µM; 0.9% of 98,000 active;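 also: yeast cells grown in 1536-well plates; yeast grown about 18 h at 30C before absorbance read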
Large screens that a line does not name were inactive. Compounds with a hit are over-represented: about 32% of the library has one in this group of screens. Rule as the data show it, unless noted: active = inhibition above about 30%; inactive = the rest.

c1ccc(Oc2ccc(-c3ccnc4nc(N5CCN(c6ccccc6)CC5)nn34)cc2)cc1	CYP2C9 inh 59
COc1ccc(S(=O)(=O)N2CCC(C(=O)NCCC3=CCCCC3)CC2)cc1OC	none
COc1ccc(S(=O)(=O)N(C)CC(=O)Nc2ccccc2C(F)(F)F)cc1OC	CYP2C19 inhib 76
OCCn1c(SCCOc2ccccc2)nc2ccccc21	CYP2C19 inhib 75.1
O=C1CC(c2ccccc2)Cc2nc3ncnn3cc21 (stereo not given)	CYP2C19 inhib 98.9
COc1ccc2[nH]c(=O)c(CN(CCc3ccccc3)Cc3nnnn3CC3CCCO3)cc2c1 (stereo not given)	CYP2C19 inhib 68
NS(=O)(=O)c1cccnc1Nc1cccc(Cl)c1Cl	none
COc1ccc(C(=O)N2CCCC(c3nc(-c4cccs4)no3)C2)cc1OC (stereo not given)	CYP2C19 inhib 55
Cc1ccc(NC(=O)Nc2cccs2)c(Cl)c1	none
Cc1cc2nc(-c3ccc(SCC(=O)N4CCN(C(=O)c5ccco5)CC4)nc3)[nH]c2cc1C	CYP2C19 inhib 72, CYP2C9 inh 84
CCOc1ccc(/C=N/n2cnnc2)cc1	CYP2C19 inhib 82
CCOC(=O)Cn1nnnc1CN(Cc1cccs1)Cc1cc2cc(C)ccc2[nH]c1=O	CYP2C19 inhib 65
O=C(CCS(=O)(=O)c1cccs1)Nc1ccc(C(=O)NCc2ccccc2)cc1	CYP2C19 inhib 77.7, CYP2C9 inh 60.2
CSCCC(NC(=O)c1ccco1)C(=O)OCC(=O)Nc1sccc1C#N (stereo not given)	CYP2C19 inhib 55, CYP2C9 inh 78
Cc1ccc(N(C(C)C(=O)Nc2ccc(S(=O)(=O)N3CCOCC3)cc2)S(C)(=O)=O)cc1 (stereo not given)	none
Cc1ccn(C(=O)c2ccc(NC(=O)C3CCCCC3)cc2)n1	none
O=C1CC(c2ccccc2)CC(O)=C1C=NC1CCCCC1 (stereo not given)	none
Cc1cc2ncn(C(=O)N3CCCCC3)c2cc1C	CYP2C19 inhib 82
C=CCn1c(CNC(=O)c2cccs2)nnc1SCC(=O)c1ccc(Br)cc1	CYP2C9 inh 61
CNc1sc(C(=O)c2ccccc2F)c(N)c1-c1nc2ccccc2s1	CYP2C19 inhib 89, CYP2C9 inh 84
Cc1cc(NCCCCO)n2c(nc3ccccc32)c1C#N	none
CCOC(=O)C1CCN(C(=O)CCCOc2ccccc2)CC1	none
COc1cc(C)c(Cl)c(C)c1S(=O)(=O)NCc1ccc2c(c1)OCO2	none
COc1ccc2nc(NC(=O)CCNS(=O)(=O)c3ccc4c(c3)oc(=O)n4C)sc2c1	none
CC(C)(C)C1CCc2onc(C(=O)Nc3ccc(F)cc3F)c2C1 (stereo not given)	CYP2C19 inhib 63
O=c1cc(O)nc2n1CCCS2	none
CNC(=O)c1nc(C)n(-c2cc(Cl)ccc2Cl)n1	none
O=C1c2ccccc2C(=O)N1CCN1CCc2ccccc21	none
CCCOc1ccccc1N1C(=O)CC(N2CCOCC2)C1=O (stereo not given)	none
COc1ccc(N(CC(=O)N2CCc3ccccc3C2)S(C)(=O)=O)cc1	none
CCCCOc1ccccc1Cn1c(=O)oc2ccc(C)cc21	CYP2C19 inhib 86.8, CYP2C9 inh 87.7
O=C(Nc1ccc(Cl)cc1)N(C1=NCCC1)c1ccc(OC(F)F)cc1	CYP2C9 inh 61
CCCOc1ccc(C(=O)NNC(=S)NC(=O)CC)cc1	PostGolgi ctrl 98.9, PostGolgi yeast 76.1
Cc1sc(NC(=O)c2ccco2)nc1-c1ccc2c(c1)CC(C)N2C(=O)C1CC1 (stereo not given)	PostGolgi ctrl 32.5
CC(=O)Oc1ccc(OC(C)=O)c(SCCCCCN2CCOCC2)c1	none
Cc1ccc(S(=O)(=O)Nc2nc3ccc(S(C)(=O)=O)cc3s2)cc1	CYP2C9 inh 98
